Experimental data reported in PubChem BioAssay AID1259415 (National Center for Advancing Translational Sciences (NCATS), 2018).
“And” between values parts separate entries of the source, which are not always exact repeats. Equal values may be shown once. The campaign covered roughly 410,000 compounds. About 18,000 (4.4%) were called active. Roughly 7% stayed inconclusive and do not appear here. The sample holds actives, similar compounds and a random draw of the others, so the mix is not that of the screen. Values without a mark were called inactive. Cut-off read from the data, not from the text of the source: active = activity change below about -60%; inconclusive = no clear call, values can overlap the other calls; inactive = above about -39%.

Assay: qHTS Assay for inhibitors of the human cytomegalovirus (HCMV)
Conditions: HFF cells, HCMV-luciferase reporter, 72 h; at 57.5 µM; stronger effect = lower value
In short: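 Two-dose cell screen: HFF monolayers treated with compounds and infected with luciferase-expressing HCMV at 1 PFU/cell, 72 h at 37C, then lysed for luciferase measurement.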
% is set by controls: 0 for no effect and ±100 for the full control effect.

SMILES	activity change, negative = inhibition
Cc1ccc2sc(N(Cc3cccnc3)C(=O)C3COc4ccccc4O3)nc2c1C (stereo not given)	0%
Cc1ccccc1C(=O)N(Cc1ccc(N(C)C)cc1)CC1CCCO1 (stereo not given)	-18.1%
CCOCCCNC(=S)Nc1ccc2nc(N3CCN(CC)CC3)cc(C)c2c1	-1.19%
Cc1c(NC(=O)Cc2ccccc2)cccc1-c1nc2cccnc2s1	-66.4% (active)
O=C(c1ccc(N2CCOCC2)c([N+](=O)[O-])c1)N1CCN(S(=O)(=O)c2cccs2)CC1	5.8%
Cc1ccc(Cl)cc1NC(=O)/C(C#N)=C\c1cn(Cc2ccc(F)cc2)c2ccccc12	-6.14%
COc1ccc(CNC(=O)Cn2nnc(-c3ccc(S(C)(=O)=O)cc3)n2)cc1	21.5%
COC(=O)c1ccc(CSc2nnc(NC(C)C)s2)cc1	-2.57%
CCc1ccc(NC(=O)CN2C(=O)CCSc3ccc(S(=O)(=O)N4CCCC4)cc32)cc1	14.8%
CCOC(=O)c1ccc(NC(=O)Cn2c(=O)n(-c3ccc(C)cc3)c(=O)c3c2cnn3C)cc1	2.83%
O=C(COc1ccccc1)OCc1cc(=O)n2nc(-c3cccs3)sc2n1	24.1%
COc1cc(NC(=O)c2nn(-c3ccc(C)cc3)c(=O)c3c2c2ccccc2n3C)cc(OC)c1OC	8.56%
CN(CC(=O)NCc1ccc(Cl)cc1)S(=O)(=O)c1cccs1	-18.2%
COc1ccccc1/C=N\Nc1cc(C)nc(-n2nc(C)cc2C)n1	-94.4% (active)
Cn1cc([N+](=O)[O-])c(C(=O)Nc2ccc3c(c2)OCCO3)n1	-91% (active)
COc1ccccc1N(CC(=O)Nc1c(C)n(C)n(-c2ccccc2)c1=O)S(=O)(=O)c1ccccc1	-32%
CCN(C(=O)c1sc2cc(OC)ccc2c1Cl)c1ccccc1	-99.2% (active)
COc1ccccc1-c1ccc([C@@H]2C[C@H]3[C@H](CON3C)CN2S(=O)(=O)c2cc(Cl)cc(Cl)c2)cc1	8.41%
COc1ccc(-n2c(SCC(N)=O)nc3c(oc4ccccc43)c2=O)cc1	-15.1%
Cc1cccc(C(=O)N2CCc3cc(CNC(=O)Cc4ccc(F)cc4)ccc32)c1	5.96%
COc1ccc(CC(=O)N2CC3ON=C(c4c(F)cccc4Cl)C3C2)cc1OC (stereo not given)	-61.7% (active)
CCOc1ccc(N(CC)C(=O)C2CCN(S(=O)(=O)c3cccc4nonc34)CC2)cc1	-9.41%
Cc1cccc(C)c1-n1nnnc1C1C(=O)NC(=S)N1c1ccccc1 (stereo not given)	26.7%

SMILES	activity change, negative = inhibition
COCCNC(=O)c1ccc2c(c1)N(Cc1cccc(Cl)c1)C(=O)c1ccccc1S2(=O)=O	5.49%
COC1C(O)C(C)OC(OC2CCC3(C=O)C(CCC4C3CCC3(C)C(C5=CC(=O)OC5)CCC43O)C2)C1O (stereo not given)	-106% (active)
COc1ccc(CCC(=O)Nc2ccc(Cl)c(S(=O)(=O)N3CCOCC3)c2)cc1OC	-69% (active)
Cc1cc(-c2n[nH]c(=S)n2/N=C/C(Br)=C/c2ccccc2)n[nH]1	-95% (active)
Cc1ccc2cccc([N+](=O)[O-])c2n1	19.3%
COc1ccc(-c2cn3c(C)c(C(=O)Nc4cc(C)cc(C)c4)sc3n2)cc1	27.8%
CCCCOC(=O)CCCc1ccc([N+](=O)[O-])cc1[N+](=O)[O-]	-14.8%
CCOC(=O)c1c(NC(=O)C2CCN(S(=O)(=O)c3ccc(Cl)cc3)CC2)sc2c1CCCC2	-10.4%
CCOC(=O)CNC(=O)CSc1ccc2nnc(-c3cccnc3)n2n1	49.6%
Cn1c(=O)nc2n(-c3ccc(Br)cc3)c3cccc(Cl)c3cc-2c1=O	-1.09%
CCOc1ccc(NC(=O)CCC(=O)N2CC(C)Oc3ccc(C)cc32)cc1 (stereo not given)	-10.3%
CCCNC(=O)c1ccc2c(c1)ncn2-c1ccc(C)cc1C	-6.25%
O=C(O)CCc1cccnc1	-25.2%
CCNC(=O)c1cnn(-c2ccccc2)c1-c1ccccc1	-99.9% (active)
Cc1ccc(NC(=O)c2nc(S(=O)(=O)Cc3cccc(C)c3)ncc2Cl)cc1	-94.3% (active)
CCOC(=O)c1[nH]c(C)c(CCC(=O)NCc2ccccc2C)c1C	-16.4%
CC(C)[C@@H](NC(=O)OC(C)(C)C)C(=O)NCC1CCC(C(=O)N[C@@H](Cc2ccccc2)C(=O)O)CC1 (stereo not given in full)	-17.7%
Cc1ccc(C(=O)N2c3ncnn3C3(CCCCC3)[C@@H]3CCCC[C@@H]32)cc1	-15.5%
Cc1cccc(N2CCN(C(=O)COCc3cc(-c4ccc5c(c4)OCO5)on3)CC2)c1C	10.8% and 0.0657%
COc1cccc(CNC(=O)CCc2nc(-c3ccc(C)cc3)no2)c1	9.74%
Cc1cccc(Nc2cc(C)nc(-n3nc(C)cc3C)n2)c1	-83.8% (active)
CN1c2ccccc2[C@@]2(CCN=C2N2CCOC2=O)[C@H]1c1cn(C)c2ccccc12	7.43%
O=C(Nc1cc(C(F)(F)F)ccc1Cl)c1nc2ccccc2nc1N1CCCCC1	10.2%

SMILES	activity change, negative = inhibition
CN(C)Cc1c(C(=O)N/N=C/c2ccccc2OCc2ccc(F)cc2)nnn1-c1nonc1N	-6.09%
Clc1ccccc1CSc1nncn2c1cc1occc12	-18.9%
O=C(NC1CC(=O)N(c2ccc(F)cc2)C1)c1ccc(S(=O)(=O)N2CCCC2)cc1 (stereo not given)	-23.1%
Cc1cccc(C(=O)Nc2ccc(-c3nc4ccccc4s3)c(C)c2)c1	55.1%
Cc1nc2ccccc2c(-c2ccccc2)c1C(=O)c1ccccc1	-104% (active)
Cc1cccc(C(=O)NCCc2nc3ccccc3n2Cc2ccccc2Cl)c1	3.18%
COc1ccc(-n2ncc3c2CC(C)(C)CC3NC(=O)CCc2c(C)nn(C)c2C)cc1 (stereo not given)	-35%
Cc1c(C(=O)NCc2ccccc2)cnn1-c1ccccc1	-15.9%
O=C(CSc1oc(-c2ccccc2)nc1S(=O)(=O)c1ccc(Br)cc1)NC1CCCCC1	14%
CCOc1ccc(NC(=O)Cn2cc(C(=O)c3ccc(C)cc3)c(=O)c3cc4c(cc32)OCCO4)cc1	11.7%
O=S(=O)(c1cnccc1N1CCN(/N=C/c2ccc(Br)cc2)CC1)N1CCCCC1	-6.47%
O=C(c1n[nH]c2c1CCC2)N1CCCC(Nc2cccc(F)c2)C1 (stereo not given)	9.79%
CCC(=O)N1CCc2cc(Br)cc(S(=O)(=O)CCC(=O)NCc3ccccc3OC)c21	-3.98%
O=C(NCCc1ccccc1)c1ccc2c(c1)N(Cc1ccccc1)C(=O)c1ccccc1S2(=O)=O	3.01%
Cc1cccc(-c2nc(SCC(=O)Nc3cc(C)on3)c3c(=O)n(C)c(=O)n(C)c3n2)c1	-3.8%
CCSc1nnc2c(n1)OC(c1ccc(OCC(=O)O)cc1)Nc1ccccc1-2 (stereo not given)	33.3%
CCCCC(=O)NC(c1ccc(OC)c(OC)c1)c1ccc2cccnc2c1O (stereo not given)	-103% (active)
CC(C)=CCc1c(O)c(CC=C(C)C)c2occ(-c3ccc(O)cc3)c(=O)c2c1O	-100% (active)
O=C(c1cccc(C(=O)N2CCN(c3ccc(F)cc3)CC2)c1)N1CCN(c2ccc(F)cc2)CC1	-88.8% (active)
COc1cc(C(=O)NCc2ccncc2)cc(Br)c1OCc1ccccc1	-62.2% (active)
O=C(NCCCCc1ccccc1)C1CC(c2ccc([N+](=O)[O-])cc2)=NO1 (stereo not given)	1.01%
Cc1oc(C)c2c(=O)cc(-c3ccc4c(c3)OCO4)cc(OC(=O)c3ccc(Cl)cc3)c12	8.11%
CC(C)NC(=O)Nc1cccc2c1O[C@@H](CN(C)S(=O)(=O)c1ccc(F)cc1)[C@@H](C)CN([C@H](C)CO)C2=O	7.5%

SMILES	activity change, negative = inhibition
CC(C)NC(=O)C(=O)NCCCOC(C)C	-7.97%
CCSc1ccccc1C(=O)Nc1ccc2c(c1)OCO2	8.91%
COc1ccc(/C=C/C(=O)Nc2c(C)nn(C)c2C)cc1COc1ccc(Br)cc1	-35.2%
CCOc1ccc(CCNC(=O)C2CCN(c3ccc(N4CCOCC4)nn3)CC2)cc1OCC	2.74%
Oc1c(CN2CCN(c3ccc(F)cc3)CC2)cc(Cl)c2cccnc12	-102% (active)
CC1(C)OC(=O)C2=C(C[C@@H](C3CC3)O[C@H]2c2ccc(Cl)cc2)O1	-11.9%
Cn1c(=O)c2c(SCC(=O)N3CCc4ccccc43)nc(-c3ccc(Cl)cc3)nc2n(C)c1=O	17.9%
Cc1ccc(OCCSc2nc(C)c(Cc3ccccc3)c(=O)[nH]2)cc1	-3.53%
COc1ccc(NC(=O)CCNC(=O)Cn2ccc3ccccc3c2=O)c(OC)c1	-21.8%
O=C(NC1CCCCC1)c1ccc(Cn2c(SCc3ccccc3)nc3cccnc32)cc1	13.4%
O=C(CCSc1ccccc1)N1CCN(c2ccccc2F)CC1	72.3%
COc1ccccc1C1C(C(=O)N2CCCCC2)=C(C)Nc2nc3ccccc3n21 (stereo not given)	1.21%
COc1ccccc1C(=O)Nc1c(C(=O)N(C)Cc2ccccc2)sc2nc(C)c(Cl)c(C)c12	-19.6%
N#Cc1ccc(C2=CC(=O)C[C@H](c3ccc(Cl)cc3)C2)cc1	10.5%
C=C1C(=O)[C@]23C[C@H]1CCC2[C@@]1(C)C(C[C@@H]3O)[C@](C)(C(=O)O)CC[C@@H]1O (stereo not given in full)	-81.2% (active)
CCc1cnc2c(c1SCC(=O)c1ccccc1)c(=O)n(C)c(=O)n2C	-3.48%
Cc1ccc(C)c(Nc2nnc(-c3ccc(C)c(S(=O)(=O)N4CCCCC4)c3)c3ccccc23)c1	-66.1% (active)
COc1ccc(CN2C(=O)CN=C2Nc2ccc(C)cc2C)cc1	1.11%
CCn1cc(C(=O)N(C)Cc2ccccc2)c(=O)c2cc(S(=O)(=O)N3CCCCCC3)ccc21	4.41%
COc1ccc(CCN2C(=O)c3oc4cc(C)cc(C)c4c(=O)c3C2c2ccccc2F)cc1OC (stereo not given)	-2.86%
COc1ccc(N2CCN(S(=O)(=O)CCNC(=O)C(c3ccccc3)c3ccccc3)CC2)cc1	1.25%
